The whole screen tested about 5,500 compounds, of which about 2,000 (36%) were called active. Another 18% or so got no clear call; they are omitted. No stated cut-off is given here; in the data, active means normalized growth mostly below about 0.91 (no sharp cut-off); inconclusive means no clear call, values can overlap the other calls; inactive means mostly above about 0.92. This is one part of the list.
Assay: chemical genetic growth profiling, strain panel (AID 1159580);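 further: tested at 20 µM; growth read once vehicle control cultures reached saturation at 30 °C; 1 = growth at the plate median or of vehicle wells; lower values mean less growth of the strain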
Settings: growth OD

Measured: normalized growth

COc1cc(OC)c2c3c1C(=O)c1c(OC)cc(C)c4c(OC)cc(c-3c14)C(C)(C)C2=O
inactive: S. cerevisiae deletion strains, locus YAL013W, strain DEP1, active compounds read low 1.02 | S. cerevisiae deletion strains, locus YBR021W, strain FUR4, active compounds read low 0.993 | S. cerevisiae deletion strains, locus YBR229C, strain ROT2, active compounds read low 1.02 | S. cerevisiae deletion strains, locus YCL029C, strain bik1, active compounds read low 0.993 | S. cerevisiae deletion strains, locus YDL035C, strain GPR1, active compounds read low 0.99 | S. cerevisiae deletion strains, locus YDL074C, strain BRE1, active compounds read low 0.991 | S. cerevisiae deletion strains, locus YDL101C, strain DUN1, active compounds read low 1.01 | S. cerevisiae deletion strains, locus YDL134C, strain PPH21, active compounds read low 1 | S. cerevisiae deletion strains, locus YDL185W, strain tfp1, active compounds read low 0.991 | S. cerevisiae deletion strains, locus YDL192W, strain arf1, active compounds read low 0.988 | S. cerevisiae deletion strains, locus YDR101C, strain arx1, active compounds read low 0.971 | S. cerevisiae deletion strains, locus YDR150W, strain NUM1, active compounds read low 1.01 | S. cerevisiae deletion strains, locus YDR162C, strain NBP2, active compounds read low 1.03 | S. cerevisiae deletion strains, locus YDR318W, strain mcm21, active compounds read low 0.98 | S. cerevisiae deletion strains, locus YDR388W, active compounds read low 0.989 | S. cerevisiae deletion strains, locus YDR502C, strain sam2, active compounds read low 0.981 | S. cerevisiae deletion strains, locus YEL061C, strain CIN8, active compounds read low 1.01 | S. cerevisiae deletion strains, locus YER110C, active compounds read low 0.988 | S. cerevisiae deletion strains, locus YER155C, strain BEM2, active compounds read low 1.01 | S. cerevisiae deletion strains, locus YER167W, strain BCK2, active compounds read low 0.987 | S. cerevisiae deletion strains, locus YGL078C, strain dbp3, active compounds read low 1 | S. cerevisiae deletion strains, locus YGL086W, strain mad1, active compounds read low 0.968 | S. cerevisiae deletion strains, locus YGL248W, strain PDE1, active compounds read low 1.01 | S. cerevisiae deletion strains, locus YGR078C, strain PAC10, active compounds read low 1.01 | S. cerevisiae deletion strains, locus YGR135W, strain pre9, active compounds read low 0.983 | S. cerevisiae deletion strains, locus YGR229C, strain SMI1, active compounds read low 0.997 | S. cerevisiae deletion strains, locus YGR252W, strain gcn5, active compounds read low 0.896 | S. cerevisiae deletion strains, locus YHR030C, strain SLT2, active compounds read low 1.01 | S. cerevisiae deletion strains, locus YHR079C, strain IRE1 (second series), active compounds read low 0.977 | S. cerevisiae deletion strains, locus YHR094C, strain hxt1, active compounds read low 0.985 | S. cerevisiae deletion strains, locus YHR129C, strain ARP1, active compounds read low 1.01 | S. cerevisiae deletion strains, locus YHR200W, strain rpn10, active compounds read low 0.989 | S. cerevisiae deletion strains, locus YIL066C, strain RNR3, active compounds read low 0.999 | S. cerevisiae deletion strains, locus YIL073C, strain SPO22, active compounds read low 0.924 | S. cerevisiae deletion strains, locus YIL125W, strain kgd1, active compounds read low 0.994 | S. cerevisiae deletion strains, locus YIR030C, strain dcg1, active compounds read low 0.979 | S. cerevisiae deletion strains, locus YJL095W, strain BCK1, active compounds read low 1.01 | S. cerevisiae deletion strains, locus YJL134W, strain LCB3, active compounds read low 1 | S. cerevisiae deletion strains, locus YJL168C, strain set2, active compounds read low 0.987 | S. cerevisiae deletion strains, locus YJL187C, strain SWE1 (second series), active compounds read low 1.01 | S. cerevisiae deletion strains, locus YJR043C, strain POL32, active compounds read low 0.993 | S. cerevisiae deletion strains, locus YJR075W, strain HOC1, active compounds read low 0.988 | S. cerevisiae deletion strains, locus YKL009W, strain mrt4, active compounds read low 0.979 | S. cerevisiae deletion strains, locus YKL068W, active compounds read low 0.992 | S. cerevisiae deletion strains, locus YKL085W, strain MDH1 (second series), active compounds read low 0.99 | S. cerevisiae deletion strains, locus YKL085W, strain MDH1, active compounds read low 0.99 | S. cerevisiae deletion strains, locus YKL190W, strain CNB1, active compounds read low 1 | S. cerevisiae deletion strains, locus YKR001C, strain vps1, active compounds read low 0.973 | S. cerevisiae deletion strains, locus YLR039C, strain RIC1, active compounds read low 1.01 | S. cerevisiae deletion strains, locus YLR058C, strain SHM2, active compounds read low 1.01 | S. cerevisiae deletion strains, locus YLR102C, strain apc9, active compounds read low 0.981 | S. cerevisiae deletion strains, locus YLR262C, strain YPT6, active compounds read low 0.995 | S. cerevisiae deletion strains, locus YLR268W, strain sec22, active compounds read low 0.973 | S. cerevisiae deletion strains, locus YLR330W, strain CHS5, active compounds read low 1.02 | S. cerevisiae deletion strains, locus YLR342W, strain FKS1 (second series), active compounds read low 0.967 | S. cerevisiae deletion strains, locus YLR371W, strain rom2, active compounds read low 0.99 | S. cerevisiae deletion strains, locus YLR418C, strain cdc73, active compounds read low 0.947 | S. cerevisiae deletion strains, locus YML016C, strain PPZ1, active compounds read low 1.01 | S. cerevisiae deletion strains, locus YML032C, strain rad52, active compounds read low 0.973 | S. cerevisiae deletion strains, locus YML124C, strain tub3, active compounds read low 0.985 | S. cerevisiae deletion strains, locus YMR078C, strain ctf18, active compounds read low 0.99 | S. cerevisiae deletion strains, locus YMR223W, strain ubp8, active compounds read low 0.969 | S. cerevisiae deletion strains, locus YMR263W, strain SAP30, active compounds read low 1.02 | S. cerevisiae deletion strains, locus YMR307W, strain GAS1, active compounds read low 0.977 | S. cerevisiae deletion strains, locus YNL067W, strain RPL9B, active compounds read low 1.01 | S. cerevisiae deletion strains, locus YNL128W, strain TEP1, active compounds read low 1.02 | S. cerevisiae deletion strains, locus YNL153C, strain GIM3, active compounds read low 1.02 | S. cerevisiae deletion strains, locus YNL233W, strain BNI4, active compounds read low 1.01 | S. cerevisiae deletion strains, locus YNL250W, strain rad50, active compounds read low 0.989 | S. cerevisiae deletion strains, locus YNL271C, strain bni1, active compounds read low 0.994 | S. cerevisiae deletion strains, locus YNL298W, strain CLA4, active compounds read low 0.99 | S. cerevisiae deletion strains, locus YNL307C, strain MCK1, active compounds read low 0.95 | S. cerevisiae deletion strains, locus YNL322C, strain KRE1, active compounds read low 1.01 | S. cerevisiae deletion strains, locus YNR052C, strain pop2, active compounds read low 0.985 | S. cerevisiae deletion strains, locus YOL006C, strain TOP1, active compounds read low 0.991 | S. cerevisiae deletion strains, locus YOL012C, strain htz1 1.08 | S. cerevisiae deletion strains, locus YOL147C, strain pex11, active compounds read low 0.994 | S. cerevisiae deletion strains, locus YOR061W, strain CKA2, active compounds read low 1 | S. cerevisiae deletion strains, locus YOR069W, strain VPS5, active compounds read low 1 | S. cerevisiae deletion strains, locus YOR136W, strain idh2, active compounds read low 0.987 | S. cerevisiae deletion strains, locus YOR144C, strain elg1, active compounds read low 0.991 | S. cerevisiae deletion strains, locus YOR184W, strain ser1, active compounds read low 0.952 | S. cerevisiae deletion strains, locus YOR316C, strain cot1, active compounds read low 0.981 | S. cerevisiae deletion strains, locus YPL055C, strain LGE1, active compounds read low 1.01 | S. cerevisiae deletion strains, locus YPL241C, strain CIN2, active compounds read low 1.01 | S. cerevisiae deletion strains, locus YPR119W, strain clb2, active compounds read low 0.988 | S. cerevisiae deletion strains, locus YPR141C, strain kar3, active compounds read low 0.986 | S. cerevisiae deletion strains, locus YPR163C, strain tif3, active compounds read low 0.989 | S. cerevisiae deletion strains, locus YPR167C, strain met16, active compounds read low 0.981 | S. cerevisiae deletion strains, strain wtn01, active compounds read low 0.95 | S. cerevisiae strains, strain wild type, active compounds read low 1

From PubChem BioAssay AID1159580 (chemical genetic matrix, 2015)
